Experimental findings from the supplement of paper PMC10646978 are described below.

± gives the standard deviation.

The test system of the first assay is RAW-Dual (murine macrophage reporter line). As to the kind of experiment: NF-kB reporter (SEAP) activity fold change vs agonist alone; higher = enhanced NF-kB activity. To be noted: modulator concentration 10 µM; agonist: MPLA […]. A digest of the protocol:
(§1)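 RAW-Dual murine macrophage reporter cells were plated at 50 000 per well in 384-well plates, pin-transferred compound to 10 μM final, and pre-incubated for 1 hour at 37 °C before a PRR agonist was added and the cells incubated overnight. NF-κB activity was read from supernatant SEAP with QUANTI-Blue at 620 nm absorbance, and IRF activity from Lucia luciferase with QUANTI-Luc by luminescence. Each signal was expressed as fold change by dividing by the mean agonist-only control on the same plate. Two replicate plates were averaged, with errors obtained by propagation.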
For the molecule `Cc1ccc(F)c(NC(=O)Nc2ccc(-c3cccc4[nH]nc(N)c34)cc2)c1`, the NF-kB reporter was 1.59 ± 0.16.
On the same count and under the same terms, the value for `CCN(CC)C(=O)N1CCN(C)CC1.O=C(O)CC(O)(CC(=O)O)C(=O)O` was 0.92 ± 0.065; that for `O=S(=O)(Nc1ccnc2ccccc12)c1ccccc1` was 0.936 ± 0.088; that for `CC(C)C(=O)c1c(C(C)C)nn2ccccc12` was 1.21 ± 0.032.
On to `CCC1OC(=O)C(C)C(OC2CC(C)(OC)C(O)C(C)O2)C(C)C(OC2OC(C)CC(N(C)C)C2O)C(C)(O)CC(C)CN(C)C(C)C(O)C1(C)O` (stereo not drawn), for which the NF-kB reporter is 1.19 ± 0.029.
Turning to `O=C(Nc1ccc(NS(=O)(=O)c2ccccc2)cc1)c1ccco1`, the NF-kB reporter amounted to 0.998 ± 0.035.
Take `O=C(CSC1CC(=O)N(c2ccc(C(=O)O)cc2)C1=O)Nc1ccc(F)cc1` (stereo not drawn): the NF-kB reporter was found to be 1.52 ± 0.53.
On to `CC1ON(c2ccc(Cl)c(Cl)c2)C(=O)NC1=O` (stereo not drawn), for which the NF-kB reporter is 1.06 ± 0.11.
Same read-out and setting: in the case of `CCN(CC)c1ccc(C=NNc2cc(N3CCOCC3)nc(N3CCOCC3)n2)cc1` it was 0.994 ± 0.1; in that of `COC(CNS(=O)(=O)c1ccccc1Br)c1ccc(C)s1` (stereo not drawn), 1.13 ± 0.086.
On the same count and under the same terms, the value for `CN(C)CC/C=C1\c2ccccc2COc2ccccc21.Cl` was 1.36 ± 0.096.
Same read-out and setting: the value for `O=c1cccnn1CC1CN(c2ncc(Br)cn2)C1` was 1.07 ± 0.096; that for `CCOC(=O)C1=C(C)NC(C)=C(C(=O)OCC)C1c1ccc(F)cc1` was 1.8 ± 0.067.
Consider `C#CCCCCCCCCCCCC(O)CC(O)COC(C)=O` (stereo not drawn), for which the NF-kB reporter turned out to be 1.13 ± 0.083.
As for `O=C(O)c1nn(-c2ccccc2)c(=O)c2ccccc12`, the NF-kB reporter was 1.03 ± 0.027.
Turning to `Cc1nnc(C(=O)NC(C)(C)c2nc(C(=O)NCc3ccc(F)cc3)c(O)c(=O)n2C)o1`, the NF-kB reporter was 0.935 ± 0.056.
Take `OC(Cn1cncn1)(Cn1cncn1)c1ccc(F)cc1F`: the NF-kB reporter worked out at 1.05 ± 0.091.
For `Cn1c(=O)[nH]c2nnc(-c3cccnc3)nc2c1=O`, the NF-kB reporter is 0.975 ± 0.081.
On the same count and under the same terms, in the case of `Cc1c(C#N)sc2nc(-c3ccccc3)nc(N=CN(C)C)c12` it was 0.952 ± 0.027; in that of `CCC[C@@H]1C[C@@H](C(=O)N[C@@H]([C@H]2O[C@H](SC)[C@H](OP(=O)(O)O)[C@@H](O)[C@H]2O)[C@H](C)Cl)N(C)C1`, 0.952 ± 0.043.
On the same count and under the same terms, in the case of `Cc1nc2n(c(=O)c1CCN1CCC(c3noc4cc(F)ccc34)CC1)CCCC2O` (stereo not drawn) it was 0.997 ± 0.11; in that of `Cc1cc(C(=O)O)n[nH]1`, 1.03 ± 0.12.
With `N=C(N)Nc1ccc(Cl)cc1`, the NF-kB reporter was 0.961 ± 0.042.
For the molecule `COC(=O)C1=CN(CC2CCCO2)C=C(C(=O)OC)C1c1ccc(Cl)cc1` (stereo not drawn), the NF-kB reporter was found to be 1.44 ± 0.54.
On the same count and under the same terms, in the case of `COc1ccc(OC)c(Nc2nc(-c3c(C)nc4ncccn34)cs2)c1` it was 1.09 ± 0.083; in that of `Nc1ncn([C@@H]2O[C@H](CO)[C@@H](O)[C@H]2O)c(=O)n1`, 1.99 ± 0.16.
The same measure, in the same setting: the value for `O=Cc1ccc(OCc2cccc([N+](=O)[O-])c2)c(Br)c1` was 1.09 ± 0.18.
The same measure, in the same setting: the value for `C=C(C)COc1ccc(-c2ncncc2-c2ccccc2)c(O)c1` was 0.963 ± 0.082; that for `CC(=O)c1ccc(NC(=O)c2ccccc2C(=O)O)cc1` was 1.08 ± 0.12; that for `O=c1ccc2cc(O)c(O)cc2o1` was 1.03 ± 0.16.
In the case of `Cc1ccsc1C(=CCCN1CCC[C@@H](C(=O)O)C1)c1sccc1C`, the NF-kB reporter came to 0.972 ± 0.033.
The same measure, in the same setting: in the case of `Br.CCCc1cc(-c2nc(-c3ccc(C)cc3)cs2)ccn1` it was 1.08 ± 0.15; in that of `CCCCc1oc2ccccc2c1C(=O)c1cc(I)c(OCCN(CC)CC)c(I)c1.Cl`, 1.83 ± 0.34; in that of `CNC1CCC(c2ccc(Cl)c(Cl)c2)c2ccccc21.Cl` (stereo not drawn), 1.11 ± 0.25.
Still for that read-out and setting: the value for `CN(C)CC/C=C1/c2ccccc2Sc2ccc(Cl)cc21` was 1.08 ± 0.078; that for `c1ccc(-c2ccc(C(c3ccccc3)n3ccnc3)cc2)cc1` (stereo not drawn) was 1.22 ± 0.12.
On the same count and under the same terms, the value for `Cc1[nH]c2ccccc2c1CCNCc1ccc(/C=C/C(=O)NO)cc1` was 2.77 ± 0.17; that for `O=C(Nc1ccc(Br)cc1)c1cccc(S(=O)(=O)NC2CCCCC2)c1` was 1.24 ± 0.035; that for `CCC(C(=O)N1CCC2(CC1)CC2(F)F)c1ccccc1` (stereo not drawn) was 1.62 ± 0.45.

The next assay has the same test system. Description: IRF reporter (Lucia luciferase) activity fold change vs agonist alone; higher = enhanced IRF activity. The following applies: modulator concentration 10 µM; agonist: 3'3'-cGAMP 10 ug/mL. A digest of the protocol: as §1
For the molecule `Cc1ccc(F)c(NC(=O)Nc2ccc(-c3cccc4[nH]nc(N)c34)cc2)c1`, the IRF reporter stood at 0.102 ± 0.0067.
As to `CCN(CC)C(=O)N1CCN(C)CC1.O=C(O)CC(O)(CC(=O)O)C(=O)O`, the IRF reporter was determined as 0.895 ± 0.057.
Turning to `O=S(=O)(Nc1ccnc2ccccc12)c1ccccc1`, the IRF reporter is 0.858 ± 0.03.
Take `CC(C)C(=O)c1c(C(C)C)nn2ccccc12`: the IRF reporter came to 0.808 ± 0.076.
As for `CCC1OC(=O)C(C)C(OC2CC(C)(OC)C(O)C(C)O2)C(C)C(OC2OC(C)CC(N(C)C)C2O)C(C)(O)CC(C)CN(C)C(C)C(O)C1(C)O` (stereo not drawn), the IRF reporter came to 0.727 ± 0.058.
In the case of `O=C(Nc1ccc(NS(=O)(=O)c2ccccc2)cc1)c1ccco1`, the IRF reporter was 0.879 ± 0.14.
As to `O=C(CSC1CC(=O)N(c2ccc(C(=O)O)cc2)C1=O)Nc1ccc(F)cc1` (stereo not drawn), the IRF reporter was determined as 0.578 ± 0.021.
Consider `CC1ON(c2ccc(Cl)c(Cl)c2)C(=O)NC1=O` (stereo not drawn), for which the IRF reporter is 1.03 ± 0.032.
The same measure, in the same setting: the value for `CCN(CC)c1ccc(C=NNc2cc(N3CCOCC3)nc(N3CCOCC3)n2)cc1` was 0.458 ± 0.07.
With `COC(CNS(=O)(=O)c1ccccc1Br)c1ccc(C)s1` (stereo not drawn), the IRF reporter was 0.86 ± 0.082.
On the same count and under the same terms, the value for `CN(C)CC/C=C1\c2ccccc2COc2ccccc21.Cl` was 0.434 ± 0.02; that for `O=c1cccnn1CC1CN(c2ncc(Br)cn2)C1` was 0.964 ± 0.044; that for `CCOC(=O)C1=C(C)NC(C)=C(C(=O)OCC)C1c1ccc(F)cc1` was 1.05 ± 0.037.
Same read-out and setting: the value for `C#CCCCCCCCCCCCC(O)CC(O)COC(C)=O` (stereo not drawn) was 0.832 ± 0.11; that for `O=C(O)c1nn(-c2ccccc2)c(=O)c2ccccc12` was 0.955 ± 0.034.
`Cc1nnc(C(=O)NC(C)(C)c2nc(C(=O)NCc3ccc(F)cc3)c(O)c(=O)n2C)o1`: the IRF reporter was found to be 0.878 ± 0.029.
On to `OC(Cn1cncn1)(Cn1cncn1)c1ccc(F)cc1F`, for which the IRF reporter came out at 1.02 ± 0.052.
As for `Cn1c(=O)[nH]c2nnc(-c3cccnc3)nc2c1=O`, the IRF reporter is 0.927 ± 0.03.
On the same count and under the same terms, in the case of `Cc1c(C#N)sc2nc(-c3ccccc3)nc(N=CN(C)C)c12` it was 0.94 ± 0.056; in that of `CCC[C@@H]1C[C@@H](C(=O)N[C@@H]([C@H]2O[C@H](SC)[C@H](OP(=O)(O)O)[C@@H](O)[C@H]2O)[C@H](C)Cl)N(C)C1`, 0.972 ± 0.073; in that of `Cc1nc2n(c(=O)c1CCN1CCC(c3noc4cc(F)ccc34)CC1)CCCC2O` (stereo not drawn), 0.902 ± 0.038.
Still for that read-out and setting: in the case of `Cc1cc(C(=O)O)n[nH]1` it was 1.06 ± 0.038; in that of `N=C(N)Nc1ccc(Cl)cc1`, 0.984 ± 0.08.
For `COC(=O)C1=CN(CC2CCCO2)C=C(C(=O)OC)C1c1ccc(Cl)cc1` (stereo not drawn), the IRF reporter was found to be 0.94 ± 0.025.
Same read-out and setting: the value for `COc1ccc(OC)c(Nc2nc(-c3c(C)nc4ncccn34)cs2)c1` was 0.3 ± 0.014; that for `Nc1ncn([C@@H]2O[C@H](CO)[C@@H](O)[C@H]2O)c(=O)n1` was 0.549 ± 0.035; that for `O=Cc1ccc(OCc2cccc([N+](=O)[O-])c2)c(Br)c1` was 0.963 ± 0.045.
Consider `C=C(C)COc1ccc(-c2ncncc2-c2ccccc2)c(O)c1`, for which the IRF reporter came out at 0.996 ± 0.029.
Consider `CC(=O)c1ccc(NC(=O)c2ccccc2C(=O)O)cc1`, for which the IRF reporter came out at 0.903 ± 0.11.
With `O=c1ccc2cc(O)c(O)cc2o1`, the IRF reporter was 0.736 ± 0.026.
As for `Cc1ccsc1C(=CCCN1CCC[C@@H](C(=O)O)C1)c1sccc1C`, the IRF reporter was 0.857 ± 0.056.
Same read-out and setting: the value for `Br.CCCc1cc(-c2nc(-c3ccc(C)cc3)cs2)ccn1` was 1.04 ± 0.069; that for `CCCCc1oc2ccccc2c1C(=O)c1cc(I)c(OCCN(CC)CC)c(I)c1.Cl` was 0.55 ± 0.033; that for `CNC1CCC(c2ccc(Cl)c(Cl)c2)c2ccccc21.Cl` (stereo not drawn) was 0.52 ± 0.016.
The same measure, in the same setting: in the case of `CN(C)CC/C=C1/c2ccccc2Sc2ccc(Cl)cc21` it was 0.925 ± 0.043.
Same read-out and setting: in the case of `c1ccc(-c2ccc(C(c3ccccc3)n3ccnc3)cc2)cc1` (stereo not drawn) it was 0.966 ± 0.044.
Regarding `Cc1[nH]c2ccccc2c1CCNCc1ccc(/C=C/C(=O)NO)cc1`, the IRF reporter stood at 0.0565 ± 0.0025.
Still for that read-out and setting: the value for `O=C(Nc1ccc(Br)cc1)c1cccc(S(=O)(=O)NC2CCCCC2)c1` was 0.527 ± 0.019; that for `CCC(C(=O)N1CCC2(CC1)CC2(F)F)c1ccccc1` (stereo not drawn) was 1.06 ± 0.048.
